Records with an inconclusive call do not appear. Active and inactive are the calls of the source. The call rests on the fitted dose curve; in most records, active means well fitted cell-killing curve with a large enough effect; inconclusive means small, poorly fitted or top-dose-only effect, or effect the other way; inactive means no such curve, though single readings can be large or run the other way.
Potency means the concentration at half of the fitted maximal effect.

A short description of the assay: Quantitative High-Throughput drug screen in 47 multiple myeloma cell lines against the NCATS MIPE library collection: OPM1_PLB cell viability assay (AID 1918989). Further: nearly all actives have a fitted effect of over 40% in size. As to conditions: CellTiter-Glo, 48 h; series mostly up to 45.8 µM. The text has this: PI: Beverly A. Mock Ph.D.
Laboratory of Cancer Biology and Genetics,
Center for Cancer Research, National Cancer Institute,
National Institute of Health, Bethesda, Maryland
Drug resistance and disease progression are common in multiple myeloma (MM) patients, underscoring the need for new therapeutic combinations. […] We hypothesized that effective combinations would reduce MYC expression and enhance p16 activity. […] These preclinical data identify potentially useful drug combinations for evaluation in drug-resistant MM and reveal potential mechanisms of combined drug sensitivity.
Described herein is the primary MIPE qHTS used to cherrypick compounds. Validated compounds were then further tested for potential synergistic activiy.
[1] Peat TJ, Gaikwad SM, Dubois W, Gyabaah-Kessie N, Zhang S, Gorjifard S, Phyo Z, Andres M, Hughitt VK, Simpson RM, Miller MA, Girvin AT, Taylor A, Williams D, D'Antonio N, Zhang Y, Rajagopalan A, Flietner E, Wilson K, Zhang X, Shinn P, Klumpp-Thomas C, McKnight C, Itkin Z, Chen L, Kazandijian D, Zhang J, Michalowski AM, Simmons JK, Keats J, Thomas CJ, Mock BA. Drug combinations identified by high-throughput screening promote cell cycle transition and upregulate Smad pathways in myeloma. Cancer Lett. 2023 Aug 1;568:216284. doi: 10.1016/j.canlet.2023.216284. Epub 2023 Jun 24. PMID: 37356470; PMCID: PMC10408729.
SEQUENCE No. (e.g., 1, 2, 3, etc.); […] (e.g., Cells, Incubation, Reagent, etc.); VALUE and DESCRIPTION.
1; Cells; 5 uL; white, solid bottom 1536-well Greiner assay plate.
2; Compounds; 23 nL; Kalypsis pin tool (Wako USA) equipped with a 1536-well pin head to transfer to the assay plates.
3; Incubation; 48 hours; 37C incubation.
4; Reagent;5uL; CellTiter Glo (Promega).
5; Detector; 425V; Luminescence; Viewlux PerkinElmer.
NOTES (numbers refer to Sequence numbers above)
1. The cell-based screening methods employed in this study were like those previously published. Briefly, the corresponding myeloma cell lines were screened in 1,536-well plates with 500 cells, 5-uL per well for inhibition of cell viability (assessed by measuring ATP levels with CellTiterGlo).
2. NCATS MIPE 4.0 library of approved and investigational drugs were added using the Kalypsis pin tool. Wells treated with DMSO only for 100% viability and media only for 0% viability were used as controls.
3. The assay plates were covered and incubated for 48 hours in a 37C, 5% CO2 incubator with controlled humidity.
4. After 48 hours, CellTilter-GloTM luminescent substrate mix (Promega) reagent was added to the assay plate and plates we incubated for 5 min at room temperature.
5. Signal was measured as median relative luminescence units on a ViewLux (PerkinElmer) multiplate reader.
[1] Heske CM, Davis MI, Baumgart JT, Wilson K, Gormally MV, Chen L, Zhang X, Ceribelli M, Duveau DY, Guha R, Ferrer M, Arnaldez FI, Ji J, Tran HL, Zhang Y, Mendoza A, Helman LJ, Thomas CJ. Matrix Screen Identifies Synergistic Combination of PARP Inhibitors and Nicotinamide Phosphoribosyltransferase (NAMPT) Inhibitors in Ewing Sarcoma. Clin Cancer Res. 2017 Dec 1;23(23):7301-7311. doi: 10.1158/1078-0432.CCR-17-1121. Epub 2017 Sep 12. PMID: 28899971; PMCID: PMC6636827.
Background: In ATP-based viability assays light output follows the ATP content of the culture.
In the case of `CC[C@H](CO)Nc1nc(NCc2ccccc2)c2ncn(C(C)C)c2n1`, the Potency was 23.5 µM (active). The figure for `Nc1cc(C(F)(F)F)c(-c2cc(N3CCOCC3)nc(N3CCOCC3)n2)cn1` is 1.05 µM (active); for `Cn1c2cc(S(C)=O)sc2c2cnn(Cc3cccc(N)c3)c(=O)c21` (stereo not given) it is “inactive”; for `Cn1c(CNc2ccc(C(=N)N)cc2)nc2cc(C(=O)N(CCC(=O)O)c3ccccn3)ccc21` it is “inactive”.

With `COc1cc(C)c(Sc2cnc(NC(=O)c3ccc(CNC(C)C(C)C)cc3)s2)cc1C(=O)N1CCN(C(C)=O)CC1` (stereo not given), the Potency is 18.7 µM (active). The result for `CCc1c2c(nc3ccc(O)cc13)-c1cc3c(c(=O)n1C2)COC(=O)[C@]3(O)CC` reads 0.935 µM (active); that for `COc1cc2c(Nc3ccc(NC(=O)c4ccccc4)cc3)ncnc2cc1OCCCN1CCOCC1`, 20.9 µM (active).

On to `Cc1cc(Nc2ncnc3ccc(-c4ccc(CNCCS(C)(=O)=O)o4)cc23)ccc1Oc1ccn2ncnc2c1`, for which the Potency was 5.9 µM (active). The result for `Nc1nc(Nc2ccc(S(N)(=O)=O)cc2)nn1C(=O)c1c(F)cccc1F` reads 7.43 µM (active); that for `CC(C)c1cc(C(=O)N2Cc3ccc(CN4CCN(C)CC4)cc3C2)c(O)cc1O`, 0.118 µM (active); that for `Cc1cc(C(=O)N2CCN(c3cccc(Cl)c3)CC2)n(-c2ccccc2)n1`, 5.26 µM (active).

As for `CCn1cc(-c2ccnc3[nH]c(-c4cccc(CN(C)C)c4)cc23)c(-c2ccc(NC(=O)N(C)C)cc2)n1`, the Potency was 2.96 µM (active).

Take `Cc1ccc2nc(NC(=O)CSc3nc4c(c(=O)n3-c3ccccc3)SCC4)sc2c1`: the Potency is 16.6 µM (active).

With `C[C@@H]1COC(Nc2ccc3ncnc(Nc4ccc(OCc5nccs5)c(Cl)c4)c3c2)=N1`, the Potency is 16.6 µM (active). The result for `Nc1ccccc1NC(=O)c1ccc(CNC(=O)OCc2cccnc2)cc1` reads 0.743 µM (active); that for `Clc1cccc(-c2nnnn2Cc2cccnc2)c1Cl`, “inactive”. `COC(=O)c1ccc2c(C(=Nc3ccc(N(C)C(=O)CN4CCN(C)CC4)cc3)c3ccccc3)c(O)[nH]c2c1`: the Potency is 2.09 µM (active). The result for `CC(C)c1ccccc1Cc1cc(C(=O)Nc2ccc(S(=O)(=O)c3ccccc3C(C)(C)C)cc2)c(O)c(O)c1O` reads 9.35 µM (active); that for `CC(C)c1cnn2c(NCc3ccccc3)cc(N[C@@H](CO)[C@H](O)CO)nc12`, 0.235 µM (active); that for `Nc1ccc(S(=O)(=O)Nc2ncccn2)cc1`, “inactive”. The entry for `CC(C)(C)c1cc(C(C)(C)C)c(NC(=O)c2c[nH]c3ccccc3c2=O)cc1O` is “inactive”; for `CC[C@@]1(O)C(=O)OCc2c1cc1n(c2=O)Cc2cc3cc(O)ccc3nc2-1` it is 2.96 µM (active); for `CC(C)c1noc(N2CCC(COc3ccc(-c4ccc(S(C)(=O)=O)cc4)nc3)CC2)n1` it is “inactive”. For `O=C(O)CCCc1c[nH]c2ccccc12`, the Potency entry is “inactive”.

On to `Cc1cc(CN2CCN(c3c(Br)cnc4nc(-c5ccc(N6CCN(C)CC6)cc5)[nH]c34)CC2)no1`, for which the Potency is 4.18 µM (active).

Turning to `Cc1cn2c(-c3cn[nH]c3)cnc2c(Nc2ccc(C(=O)N3CCNCC3)cc2F)n1`, the Potency was 18.7 µM (active). The figure for `Cc1c(NC(=O)OC[C@@H]2COCCN2)cn2ncnc(Nc3ccc4c(cnn4Cc4cccc(F)c4)c3)c12` is 4.18 µM (active). The entry for `O=C(C=Cc1c(C(=O)O)[nH]c2cc(Cl)cc(Cl)c12)Nc1ccccc1` is “inactive”. Consider `CC(=O)OCC(=O)[C@@]1(O)[C@H](C)C[C@H]2[C@@H]3C=C(C)C4=Cc5c(cnn5-c5ccccc5)C[C@]4(C)[C@@H]3[C@@H](O)C[C@@]21C`, for which the Potency was 9.35 µM (active).

As to `COc1cc2nccc(Oc3ccc(NC(=O)C4(C(=O)Nc5ccc(F)cc5)CC4)cc3)c2cc1OC`, the Potency was 23.5 µM (active).

In the case of `CC(NCc1ccc2c(c1)nc(NC(=O)c1ccc(-c3cn[nH]c3)s1)n2CC(C)(C)O)C(C)(C)C` (stereo not given), the Potency was 0.264 µM (active). The result for `COC(=O)Nc1nc2ccc(C(=O)c3ccc(F)cc3)cc2[nH]1` reads 0.59 µM (active); that for `CNc1nccc(-c2cccnc2Oc2cc(C(=O)Nc3cccc(C(F)(F)F)c3)ccc2C)n1`, 13.2 µM (active); that for `N#CCNC(=O)c1ccc(-c2ccnc(Nc3ccc(N4CCOCC4)cc3)n2)cc1`, 11.8 µM (active).

Regarding `CC(C)c1cc(-c2n[nH]c(=O)n2-c2ccc3c(ccn3C)c2)c(O)cc1O`, the Potency was 0.0296 µM (active). The result for `Nc1ncnc2c1c(-c1cccc(OCc3ccccc3)c1)cn2C1CC(CN2CCCC2)C1` (stereo not given) reads 5.9 µM (active); that for `O=C(c1ccc(Nc2nccc(-c3cc4ccccc4s3)n2)cc1)N1CCC(N2CCCC2)CC1`, 5.26 µM (active). The result for `NCC(=O)Nc1ccc(-n2nc(C(F)(F)F)cc2-c2ccc3c(ccc4ccccc43)c2)cc1` reads 18.7 µM (active); that for `CCCCc1nc2cc(C=CC(=O)NO)ccc2n1CCN(CC)CC`, 0.148 µM (active); that for `O=C(O)[C@H](Cc1c[nH]c2ccccc12)N1C(=O)c2ccccc2C1=O`, “inactive”.

Values taken from PubChem BioAssay (NCATS).
